# Inconclusive results are not listed. Unmarked numbers belong to inactive results. The call rests on the fitted dose curve; in most records, active means well fitted activation curve with a large enough effect; inconclusive means small, poorly fitted or top-dose-only effect, or effect the other way; inactive means flat fitted curve, though single readings scatter.
# Experiment: Cellular Toxicity (caspase-3) NIH 3T3 (AID 666);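 further: caspase signal read after 16 h compound exposure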
# Conditions: NIH 3T3 caspase-3 activation, apoptosis/toxicity, 0% DMSO, 100% is 100 µM tamoxifen; series mostly up to 92.2 µM; caspase-3 activation: at the top concentration
# Text: NIH Chemical Genomics Center [NCGC]
# NIH Molecular Libraries Screening Centers Network [MLSCN]
# National Institutes of Environmental Health Sciences [NIEHS]
# National Toxicology Program [NTP]
# We have developed a 1536-well cell-based assay for quantitative high throughput screening (qHTS) against a number of cell lines to determine in vitro caspase 3/7 of small molecules. This particular assay uses the NIH 3T3 cell line which is derived from mouse fibroblasts.
# NCGC Assay Protocol Summary:
# The Caspase-Glo 3/7 assay (Promega) is a homogeneous method to measure caspase-3 and caspase-7 activities in cultured cells. The quantitation of caspase 3/7 activity is based on the cleavage of a peptide-aminoluciferin substrate. After caspase cleaves the substrate the free aminoluciferin is liberated and serves as the substrate of luciferase, which generates the light. The luminescent signal is proportional to amount of caspase 3/7 activity present.
# Using the Caspase-Glo 3/7 assay, the amount of caspase 3/7 activity was measured in the NIH 3T3 cell line with complete culture medium following compound treatment for 16 hours. The assay was performed in opaque white 1536-well plates. In the screen, tamoxifen and doxorubicin were used as positive controls. Library compounds were measured for their ability to cause the activation of caspase 3/7 in the cell line, as reflected by an increase in luminescence signal, in a concentration-dependent manner. Data were normalized to the controls for basal activity (DMSO only) and 100% stimulation (100 uM tamoxifen). AC50 values were determined from concentration-response data modeled with the standard Hill equation.
# qHTS protocol for caspase 3/7 assay in NIH 3T3 cells
# [Step] [Parameter] [Value] [Description]
# 1. Reagent; 5 uL; 1000 NIH 3T3 cells/well
# 2. Time; 5 hr; 37 °C incubation
# 4. Controls; 23 nL; Tamoxifen 0.23 uM to 100 uM & Doxorubicin 7.0 pM to 100 uM
# 5. Time; 16 hr; 37 °C incubation
# 6. Reagent; 5 uL; Caspase-Glo 3/7 reagent
# 7. Time; 20 min; Room Temperature
# 8. Detection; Luminescence; Viewlux plate reader
# Keywords: caspase 3/7, apoptosis, NIH 3T3 cell line, luminescence, NTPHTS, NTPHTS_NCGC, NIEHS, EPA, DSSTox, MLSMR, MLSCN, NIH Roadmap, qHTS, NCGC
row,Structure (SMILES),caspase-3 activation [%]
1,COC(=O)CCCC(=O)OC,-0.486
2,NC=O,0.426
3,Nc1cc(Cl)c(N)c(Cl)c1,-1.62
4,CC(C)(C)OC=O,-6.14
5,C/C=C1\CC2C=CC1C2 (stereo not given),-1.97
6,CCOc1ccc(NC(C)=O)cc1N,-4.01
7,CCC=O,-0.91
8,C=C(C)C1CC=C(C)C(OC(C)=O)C1 (stereo not given),0.356
9,C=C(C)C(=O)OCCCCCC,-3.9
10,O=[N+]([O-])c1ccc(Cl)cc1Cl,0.795
11,Cc1ccc(Cl)cc1N,-4.07
12,Cc1c(N)cccc1N,-0.883
13,BrC/C=C/CBr,0.908
14,Cc1ccc2cccnc2c1,4.57
15,CCCCCCCCCCCCC1CO1 (stereo not given),3.05
16,OC1CCCC1,-1.83
17,Cc1cccc2cccnc12,-2.88
18,COc1ccc(N)c(C)c1,-4.87
19,ClC/C=C/CCl,-2.33
20,OC(CCl)CCl,0.503

row,Structure (SMILES),caspase-3 activation [%]
1,Cc1ccc2c(c1[N+](=O)[O-])C(=O)c1ccccc1C2=O,-4.48
2,NC(=O)/N=N/C(N)=O,-20
3,C[C@@H]1CC2(OC3C[C@@]4(C)C5=CC[C@H]6C(C)(C)C(O[C@@H]7OC[C@@H](O)[C@H](O)[C@H]7O)CC[C@@]67C[C@@]57CC[C@]4(C)C31)OC(O)C1(C)OC21 (stereo not given in full),-0.61
4,CC(=O)c1ccccc1[N+](=O)[O-],-2.25
5,O=P(O)(OCc1ccccc1)OCc1ccccc1,-0.704
6,CC#N,2.28
7,O=C1C=CCCC1,-2.78
8,C(=C/c1ccccc1)/c1ccccc1,-4.39
9,C=CCOC(=O)CCCCCCCC,-0.569
10,CC/C=C/C#N,-1.03
11,Nc1cccc2c(=O)[nH][nH]c(=O)c12,-0.555
12,CC(C)N(C)C,-2.38
13,CCC(C)(C)C,-1.04
14,Cc1cc([N+](=O)[O-])ccc1N,0.235
15,Nc1cccc([N+](=O)[O-])c1,2.16
16,Nc1ccc(Cl)cc1[N+](=O)[O-],-2.99
17,CCCCOCCOCCSC#N,-0.224
18,Cc1cc(C)cc(O)c1,-2.37
19,c1ccc2[nH]cnc2c1,1.56
20,CC(C)Nc1ccccc1,-0.812
